# Data taken from PubChem BioAssay AID1863 (Southern Research Specialized Biocontainment Screening …, 2009).
# The campaign covered roughly 300,000 compounds. About 480 (0.16%) were called active.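 How the source made its calls: active means inhibition over 29.93%, a cutoff 3 SD above the screen mean, later confirmed by dose response; inconclusive means inhibition over 29.93% but no dose response follow-up; inactive means inhibition at most 29.93% or unconfirmed.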 The list is a sample of the results. Entries with a potency or affinity are not part of this list.
# Test: inhibitors of PhoP regulon expression, primary screen, Salmonella Typhimurium, GFP reporter (AID 1863);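 further: 0% = low Mg2+ inducing control and 100% = high Mg2+ repressing control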
# Conditions: S. Typhimurium PhoP-regulated promoter GFP reporter, 4 h; at 50 µM; active compounds read high
row,SMILES,inhibition
1,Nc1nonc1C(=O)NCCNC(=O)c1cccs1,17.7% (inactive)
2,O=C(O)C1CCN(C(=O)COc2ccc3c4c(c(=O)oc3c2)CCCC4)CC1,4.17% (inactive)
3,COc1ccc(N2CCN(c3oc(-c4ccco4)nc3C#N)CC2)cc1,26.4% (inactive)
4,COc1cc(S(=O)(=O)n2ccnc2)ccc1Br,-8.94% (inactive)
5,O=C(NCC1CCCO1)C(C(=O)c1ccc(F)cc1)n1ccccc1=O (stereo not given),2.45% (inactive)
6,COc1ccc(S(=O)(=O)n2oc(=O)cc2-c2ccccc2)cc1,-4.7% (inactive)
7,CCN(CC)C(=S)Nc1ccc([N+](=O)[O-])cc1,3.9% (inactive)
8,Oc1ccc(Cl)cc1CNn1cnnc1,18.7% (inactive)
9,Oc1ccc(Cl)cc1CNc1ccccn1,14.1% (inactive)
10,O=C(c1cc2c(=O)oc3ccccc3c2s1)N1CCOCC1,2% (inactive)
11,CCOC(=O)NCC(C#CCN(CC)CC)N(CC)CC (stereo not given),4.11% (inactive)
12,O=C(O)CSc1cc(NS(=O)(=O)c2ccc(Cl)cc2)c2ccccc2c1O,-5.26% (inactive)
13,O=C(O)CSc1cc(NS(=O)(=O)c2ccc(Br)cc2)c2ccccc2c1O,0.22% (inactive)
14,CC(C)Oc1ccc(C(=O)OC(C)C(=O)Nc2nc(-c3cccc([N+](=O)[O-])c3)cs2)cc1 (stereo not given),3.69% (inactive)
15,COc1ccc(CN2C3CCC2CC(NC(=O)c2cccc(F)c2)C3)cc1 (stereo not given),5.59% (inactive)
16,NCC12CC3CC(C1)CC(c1ccc(Cl)cc1)(C3)C2,10.5% (inactive)
17,Cc1ccc(C23CC4CC(CC(CN)(C4)C2)C3)cc1,26.1% (inactive)
18,CCOC(=O)N1CCN(C(=O)c2ccc(NS(C)(=O)=O)cc2)CC1,12.6% (inactive)
19,O=C(NCCc1ccccc1)c1ccc(-c2ccc(F)cc2)o1,0.73% (inactive)
20,CCSc1nc(N2CCOCC2)c2ccccc2n1,-4.32% (inactive)
21,COc1cc(NC(=O)Cn2ccsc2=N)c(C)cc1[N+](=O)[O-],0.16% (inactive)
22,CCc1ccc2[nH]c3nc(N/N=C/c4cccc(O)c4)nnc3c2c1,1.71% (inactive)
23,Oc1ccc(/C=N\Nc2nncc(-c3ccccc3)n2)cc1,1.9% (inactive)
24,CC(=O)N/N=C/c1c(C)[nH]n(-c2ccccc2)c1=O,3.32% (inactive)

row,SMILES,inhibition
1,COc1ccc(S(=O)(=O)NCC(=O)N(CC(=O)NCc2ccco2)Cc2ccc(F)cc2)cc1,6.01% (inactive)
2,Oc1ccccc1Nc1ccccn1,0.2% (inactive)
3,c1ccc(Nc2ccccn2)nc1,-3.66% (inactive)
4,CCCc1[nH]nc2c1C(c1ccc(OC)c(Cn3nnc4ccccc43)c1)C(C#N)=C(N)O2 (stereo not given),6.36% (inactive)
5,CC(C)(C)OC(=O)N1CCN(C(=O)c2[nH]cnc2C(=O)N[C@@H](Cc2ccccc2)C(=O)OCc2ccccc2)CC1,7.86% (inactive)
6,COc1ccc(OC)c(N2C(N)=NC(N)=NC23CCCC3)c1,-1.52% (inactive)
7,COc1cccc(C(=O)Nc2nnc(-c3cccs3)o2)c1,8.85% (inactive)
8,O=C(Nc1nnc(-c2cccs2)o1)c1cccc(C(F)(F)F)c1,-1.86% (inactive)
9,N=c1n(CC(=O)c2cccs2)c2ccccc2n1Cc1ccccc1,-1.64% (inactive)
10,CCn1c(=N)n(CC(=O)c2ccc(Br)s2)c2ccccc21,9.45% (inactive)
11,Cc1nc2ccc(S(=O)(=O)NCC(=O)Nc3cccc(F)c3)cc2s1,0.67% (inactive)
12,Nc1c(Cl)ncnc1N/N=C/c1ccncc1,-8.59% (inactive)
13,Nc1c(Cl)ncnc1N/N=C/c1ccc2ccccc2n1,-18.8% (inactive)
14,Cc1cc(CNC(=O)C2CCC(=O)N(Cc3cccc(C(F)(F)F)c3)C2)no1 (stereo not given),8.7% (inactive)
15,Cn1c(=O)c(=O)n(C)c2cc(S(=O)(=O)N3CCN(c4cccc(C(F)(F)F)c4)CC3)ccc21,-8.38% (inactive)
16,COc1cccc(N(CC(=O)NC(C)c2ccccc2)S(C)(=O)=O)c1 (stereo not given),-3.79% (inactive)
17,Nc1nnc(CC(=O)N/N=C/c2ccccc2OCc2ccccc2F)s1,2.44% (inactive)
18,CSCC[C@H](NC(=O)Nc1ccc(S(N)(=O)=O)cc1)C(=O)O,-5.86% (inactive)
19,COC(=O)[C@H](CCSC)NC(=O)Nc1ccc(C)cc1,-5.05% (inactive)
20,COc1cccc(OCc2cc(C(=O)N3CCN(c4ccccc4O)CC3)no2)c1,8.64% (inactive)
21,CCCOc1ccc(C(=O)O)cc1,-6.14% (inactive)
22,CCOc1ccc(C(=O)C(CCC(CN(C)C)C(=O)c2ccc(OCC)cc2)CN(C)C)cc1 (stereo not given),17.1% (inactive)
23,COCCn1c(SCC(=O)N2CCCCC2)nc2c([nH]c3ccccc32)c1=O,-1.34% (inactive)
24,O=C(N/N=C/c1cc(Br)ccc1O)c1ccncc1,3.11% (inactive)

row,SMILES,inhibition
1,O=C(N/N=C/c1ccc(Cl)cc1Cl)c1ccncc1,3.86% (inactive)
2,O=C(N/N=C/c1ccc(O)c([N+](=O)[O-])c1)c1ccncc1,-0.43% (inactive)
3,O=C(N/N=C/c1ccccc1O)c1ccncc1,-5.2% (inactive)
4,O=C(N/N=C/c1cc(Br)c(O)c(Br)c1)c1cccnc1,-1.14% (inactive)
5,Cc1ccc(C(=O)N/N=C\c2cc3c(cc2Br)OCO3)cn1,1.38% (inactive)
6,COc1ccc(C(=O)N/N=C/c2cc(Br)ccc2O)cc1OC,-7.66% (inactive)
7,O=C(N/N=C/c1cc(Br)c(O)c(Br)c1O)c1cccnc1,-3.91% (inactive)
8,Cc1nc2c3ccccc3nc(SCC(=O)N3CC(C)CC(C)C3)n2n1 (stereo not given),4.78% (inactive)
9,Cc1ccc2oc(=O)c3cnn(CC(=O)N4CCCc5ccccc54)c3c2c1,-8.23% (inactive)
10,Cc1cccc(NC(=O)CNC(=O)N2CC(=O)Nc3ccccc32)c1C,-2.45% (inactive)
11,Cc1cccc(C(=O)Nc2nnc(SCC(=O)NC3CC3)s2)c1,-3.7% (inactive)
12,CS(=O)(=O)N1CCc2ccc(NC(=O)C3CCCO3)cc2C1 (stereo not given),4.89% (inactive)
13,Cc1ccc(S(=O)(=O)/N=C(/c2ccc(F)cc2)N2CCOCC2)cc1,-3.33% (inactive)
14,CCOC(=O)C1CCN(c2ncnc3nc[nH]c23)CC1,0.02% (inactive)
15,Cc1ccc(OCCC(=O)OCC(=O)Nc2ccccc2)cc1,1.27% (inactive)
16,O=C(N/N=C/c1cc([N+](=O)[O-])ccc1O)C1CCCCC1,1.18% (inactive)
17,O=C(N/N=C/c1cccnc1)c1cccc(Cl)c1,-1.41% (inactive)
18,O=C(N/N=C/c1cc(Cl)ccc1O)c1ccc(Br)cc1,4.94% (inactive)
19,O=C(N/N=C/c1coc2ccc(Cl)cc2c1=O)c1ccncc1,7.37% (inactive)
20,O=C(N/N=C/c1cc([N+](=O)[O-])ccc1O)C1C2CCCCC21 (stereo not given),-0.31% (inactive)
21,O=C(N/N=C/c1coc2ccc(Cl)cc2c1=O)c1ccc(O)cc1,10.4% (inactive)
22,CCOc1ccc(CN2CCC(n3nccc3NC(=O)c3ccccc3OC)CC2)cc1,-0.04% (inactive)
23,CCCNC(=O)c1ccccc1NS(=O)(=O)c1ccc(OC)c(OC)c1,4.85% (inactive)
24,CCc1cc(C(=O)N(CCCOC)c2c(N)n(Cc3ccccc3)c(=O)[nH]c2=O)sc1C,-2.51% (inactive)

row,SMILES,inhibition
1,CCOC(=O)C(C(=O)OCC)C(C(=O)OCC)N1CCOCC1 (stereo not given),3.26% (inactive)
2,CC1(C)NC(=O)N(CC(O)CN2C(=O)CCC2=O)C1=O (stereo not given),-6.24% (inactive)
3,Cn1c2ccccc2c(=O)c2ccc(C#Cc3ccccn3)cc21,0.47% (inactive)
4,COc1ccccc1N1CCN(C(c2ccccc2)c2nnnn2CCc2ccccc2)CC1 (stereo not given),1.99% (inactive)
5,Cc1cc(C)n(CCCNC(=O)Cn2nnnc2CN2C[C@@H](C)O[C@@H](C)C2)n1,0.46% (inactive)
6,COc1ccccc1NS(=O)(=O)c1ccc(Cl)c(NC(=O)c2sc3cc(Cl)ccc3c2Cl)c1,5.27% (inactive)
7,Cc1cc(SCC(=O)N/N=C/c2ccc(O)c(O)c2)c(C)cc1Br,-9.61% (inactive)
8,Cc1cc(SCC(=O)N/N=C/c2ccc(O)cc2O)c(C)cc1Br,-6.96% (inactive)
9,CCCCC(c1nnnn1C1CCCC1)N1CCN(C(=O)c2ccco2)CC1 (stereo not given),-4.03% (inactive)
10,Cc1cc(C(=O)N/N=C/c2cc([N+](=O)[O-])ccc2O)c2ccccc2n1,18.3% (inactive)
11,Cc1cc(C(=O)N/N=C/c2cc(Cl)cc([N+](=O)[O-])c2O)c2ccccc2n1,28.8% (inactive)
12,O=C(Nc1ccccc1N1CCN(C(=O)c2ccc(Cl)cc2)CC1)c1cccc(F)c1,2.12% (inactive)
13,Cc1ccc(S(=O)(=O)N2CCC(C(=O)NCCN3CCOCC3)CC2)cc1C,-3.49% (inactive)
14,O=C(c1ccc(Cl)cc1)c1ccc(Oc2cc(NN3CCCCC3)c([N+](=O)[O-])cc2[N+](=O)[O-])cc1,6.36% (inactive)
15,CCOc1ccc(C2CC(=O)NC2=O)cc1 (stereo not given),3.62% (inactive)
16,O=C(NCc1nc(-c2ccc(Cl)cc2)no1)c1ccco1,-1.48% (inactive)
17,O=C(O)c1ccc(N2C(=O)CC(N3C(=O)/C(=C/c4ccc(Cl)cc4)SC3=S)C2=O)cc1 (stereo not given),16% (inactive)
18,CN1CCN(C(=O)CCN2C(=O)/C(=C\c3ccc(Cl)cc3)SC2=S)CC1,-5.92% (inactive)
19,Cc1cccc(C)c1NC(=O)CCCCCC1NC(=O)NC1C (stereo not given),2.4% (inactive)
20,Cc1nn(-c2ccccc2)c(N)c1Sc1ccc([N+](=O)[O-])cc1,0.62% (inactive)
21,C=CCn1c(=NC(=O)CN2C(=O)CCC2=O)sc2cc(S(N)(=O)=O)ccc21,17% (inactive)
22,CC1CCN(Cc2ccc(-c3nnn(CC(=O)Nc4ccccc4Cl)n3)cc2)CC1,-3.86% (inactive)
23,COc1ccccc1N1CCN(C(=O)C(C)CS(=O)(=O)c2ccc3c(c2)NC(=O)CS3)CC1 (stereo not given),-8.13% (inactive)
